Compound activity as filed in PubChem BioAssay.
This is a sample that favours compounds with a hit; in the whole collection about 27% have one here.
CYP2C19 inhib – blocks human cytochrome P450 2C19; P33261; 96,000 compounds, 21% hits; AID 778; CYP2C19 Supersomes, luciferin-H EGE luminescence, 30 min; inhibition, % at 5 µM;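 active = CYP2C19 inhibition above a set limit at 5 µM in the primary screen, cut at about 50% in these data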;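 note: plate controls were negative control wells for no effect and 2.5 mM tranylcypromine positive control for full effect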
Target sequence (P33261 whole entry, looked up): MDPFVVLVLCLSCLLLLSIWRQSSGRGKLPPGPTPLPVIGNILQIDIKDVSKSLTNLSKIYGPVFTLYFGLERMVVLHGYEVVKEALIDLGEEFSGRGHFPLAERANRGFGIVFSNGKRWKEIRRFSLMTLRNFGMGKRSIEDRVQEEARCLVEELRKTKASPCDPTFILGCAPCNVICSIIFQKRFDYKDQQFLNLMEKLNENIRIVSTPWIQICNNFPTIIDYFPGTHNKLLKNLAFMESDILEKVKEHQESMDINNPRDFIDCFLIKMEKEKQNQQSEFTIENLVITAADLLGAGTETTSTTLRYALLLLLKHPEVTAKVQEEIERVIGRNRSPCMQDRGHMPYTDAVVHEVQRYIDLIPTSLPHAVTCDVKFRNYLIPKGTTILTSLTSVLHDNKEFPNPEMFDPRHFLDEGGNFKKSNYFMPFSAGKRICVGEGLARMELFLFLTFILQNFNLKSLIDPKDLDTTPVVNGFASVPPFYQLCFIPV
CYP2C9 act – activators of human CYP2C9. P11712. recombinant CYP2C9, luciferin-H conversion, luminescence; stronger effect = higher value; factor 1 = untreated enzyme, 0 = blocked. activation factor at 5 µM. 96,000 compounds, 1.4% hits. AID 1024;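 active = activation factor of 2 or more for CYP2C9 at a 5 µM dose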;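 note: 0 = sulfaphenazole-blocked wells and 1 = vehicle-only wells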
CYP2C9 inh – human CYP2C9 inhibition. CYP2C9 Supersomes, luciferin-H conversion, luminescence. inhibition, % at 5 µM. 96,000 compounds, 20% hits. AID 777;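 active = blocking of liver enzyme CYP2C9 beyond about 50% at 5 µM, limit read from the data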
sEH inh – inhibitors of human soluble epoxide hydrolase. recombinant human sEH enzymatic activity assay. inhibition, % at 2 µM. 91,000 compounds, 0.34% hits; in the data active = inhibition above about 80%
sEH activator – soluble epoxide hydrolase (human) activation. AID 717. purified human sEH enzymatic activity, activator screen. activation, % at 2 µM. P34913. 91,000 compounds, 0.04% hits; in the data active = activation above about 37%
CYP2C19 activ – cytochrome P450 2C19 (human) activation; P33261; recombinant CYP2C19, luciferin-H EGE luminescence; stronger effect = higher value; 0 = fully inhibited enzyme, 1 = untreated enzyme; activation factor at 5 µM; 96,000 tested, under 10 active;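 active = activation factor of at least 2 at 5 µM in the primary screen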;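 note: 0 = wells with 2.5 mM tranylcypromine and 1 = vehicle-only wells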
Numbers without * were called inactive; . = not tested or not shown.

SMILES	CYP2C19 inhib	CYP2C9 act	CYP2C9 inh	sEH inh	sEH activator	CYP2C19 activ
Cc1nn(CC(=O)Nc2nnc(CC(=O)N3CCCC3)s2)c(=O)c2ccccc12	-18	1.2	-18	14	-14	1.2
COc1ccc(CN2CCC(CNC(=O)NC3CCCCC3)CC2)cc1	4	1	-1	21	-21	1
c1ccc(Cn2c(-c3cncs3)nc3ccccc32)cc1	73*	0.1	94*	2	-3	0.3
CCOC(=O)C1=C(C)N=C2SCCC(=O)N2C1c1sccc1C (stereo not given)	-1	1	4	13	-13	1
COC(=O)c1sccc1NC(=O)c1ccoc1C	11	1.1	-8	.	.	0.9
COc1ccc(C(=O)CSc2nnc(-c3cccnc3)n2Cc2ccco2)cc1	53*	0.4	57*	-13	13	0.5
COc1ccccc1NC(=O)CSc1nnc(CNC(=O)c2ccco2)o1	-11	1.1	-12	2	-4	1.1
CC12CCC(C(=O)N(NC(=O)c3cc(Cl)ccc3O)C1=O)C2(C)C (stereo not given)	-28	1.1	-10	16	-15	1.3
O=C(CCn1c(=O)c2ccccc2n(Cc2ccccc2)c1=O)NCc1ccc2c(c1)OCO2	52*	0.7	34	10	-12	0.5
O=C(/C=C/c1ccc(Cl)cc1)NCCN1CCOCC1	6	0.9	11	8	-6	0.9
O=C(Nc1cccc(Cl)c1)Nc1cccc(Cl)c1	.	.	.	74	-74	.
CCOCCCNC(=O)c1c[nH]c2ccc(S(=O)(=O)Nc3cccc(OC)c3)cc2c1=O	27	0.3	68*	8	-4	0.7
c1cncc(Nc2nc(-c3cccnc3)cs2)c1	72*	0.4	56*	.	.	0.3
O=C(Nc1nc2ccccc2n1CCOc1ccc(Cl)cc1)c1ccco1	2	0.9	10	-12	11	1
Oc1c(C(Nc2nc3ccccc3s2)c2ccco2)ccc2cccnc12 (stereo not given)	34	0.3	73*	5	-2	0.7
C=CCS/C(=N\n1cnc2ccccc2c1=O)N(CC)CC	96*	0.4	63*	-13	8	0
COc1ccc(N(CC(=O)Nc2ccc3c(c2)OCO3)S(=O)(=O)c2c(C)nn(C)c2C)cc1	32	0.2	79*	23	-23	0.7
CC(C)c1ccccc1-n1c(SCC(=O)N2CCN(c3ccccc3)CC2)nnc1-c1cccnc1	55*	0.4	56*	-5	8	0.5
O=S(=O)(c1ccc(Cl)nc1)N1CCN(Cc2ccc3c(c2)OCO3)CC1	63*	0.3	74*	-2	2	0.4
CCOC(=O)c1cnc2c(C(F)(F)F)cccc2c1N1CCOCC1	68*	0.5	50	-9	13	0.3
CC(=O)Nc1cccc(NC(=O)C2CCCN2C(=O)Nc2ccccc2C)c1 (stereo not given)	6	0.9	9	1	0	0.9
c1ccc2c(c1)CCN(Cc1nnnn1Cc1ccc3c(c1)OCO3)C2	.	.	.	4	-1	.
Cc1cc(C(=O)CSc2nnc(-c3ccccc3)o2)c(C)n1CC1COc2ccccc2O1 (stereo not given)	88*	0.6	45	-11	14	0.1
CCN(CC)C(=O)c1ccc(C(=O)c2ccccc2)cc1	13	0.9	11	-13	9	0.9
CCOC(=O)Nc1ccc2ncn(C)c(=O)c2c1	2	0.9	6	-2	1	1
SMILES	CYP2C19 inhib	CYP2C9 act	CYP2C9 inh	sEH inh	sEH activator	CYP2C19 activ
Cc1cc2cc(C(c3nnnn3C3CCCC3)N(Cc3cccnc3)Cc3ccco3)c(=O)[nH]c2cc1C (stereo not given)	60*	0.4	60*	12	-14	0.4
O=C(Nc1cccn(Cc2c(Cl)cccc2Cl)c1=O)c1ccccc1Cl	80*	0.3	67*	-5	2	0.2
Cc1ccc(-n2c3c(c(=O)[nH]c2=O)C(C(F)(F)F)(C(F)(F)F)NC(=O)N3)cc1	-9	1	1	-4	6	1.1
O=C1NC(c2ccccc2)C(C(=O)c2cccs2)=C1O (stereo not given)	-2	1	0	-13	12	1
Cc1cc(C)nc(-n2c(Nc3ccccc3)cc(=O)c3c(C)n(-c4ccccc4)c(=O)nc32)n1	.	.	.	-2	1	.
CCOC(=O)N1CCN(S(=O)(=O)N(C)C)CC1	10	1.1	-8	7	-9	0.9
Cn1nc(-c2ccc(C(=O)Nc3cccnc3)cc2)c2ccccc2c1=O	58*	0.5	53*	2	1	0.4
COc1cc(C(=O)OCCN2CCOCC2)cc(OC)c1OC	9	1	0	-15	15	0.9
O=C(NCc1cccnc1)c1c(F)c(F)c(F)c(F)c1F	81*	0.5	46	-10	14	0.2
COc1ccccc1NC(=O)CN(Cc1ccco1)C(=O)c1cccs1	16	0.7	27	3	-5	0.8
O=C1c2ccccc2C(O)(c2ncc[nH]2)N1CCc1ccccc1 (stereo not given)	92*	1	-1	-2	4	0.1
CCOC(=O)c1cc2sc(C)cc2n1CC(=O)Nc1ccc2c(c1)OCCO2	36	0.9	9	-5	8	0.6
CCOC(=O)c1[nH]c2ccccc2c1NC(=O)c1ccc(Br)o1	.	.	.	8	-4	.
O=[N+]([O-])c1ccc2nc(-c3ccccc3)n(OCc3ccc(Cl)cc3)c2c1	13	0.8	18	1	-2	0.9
CC1CN(C(=O)/C=C/c2cccc([N+](=O)[O-])c2)CC(C)O1 (stereo not given)	.	.	.	-12	11	.
Oc1c(-c2cc(-c3ccco3)[nH]n2)ccc2ccccc12	35	0.3	74*	3	1	0.6
COc1ccc(NC(=S)NCCC(c2ccccc2)c2ccccc2)c(OC)c1	99*	0.1	86*	44	-44	0
COC(=O)[C@H](C)NC(=O)Nc1cccc(C(F)(F)F)c1	.	.	.	8	-4	.
O=C(CC(c1ccccc1)c1ccccc1)Nc1ncn[nH]1	50*	0.2	83*	1	-1	0.5
CCOC(=O)C(C)Sc1nnc(Cn2c(=O)sc3ccccc32)n1-c1ccccc1 (stereo not given)	69*	0.2	80*	2	-3	0.3
Cc1cc(Cl)ccc1NC(=S)NCc1ccc(Cl)cc1	52*	0.5	52*	3	0	0.5
CC(C)C(=O)NC(Nc1cccc2cccnc12)C(Cl)(Cl)Cl (stereo not given)	59*	0.4	63*	5	-4	0.4
CC(=O)NC12CC3CC(C1)CC(C(=O)Nc1nccs1)(C3)C2	85*	0.4	56*	.	.	0.2
O=C(/C=C/c1ccccc1)N1CCN(c2cccc(Cl)n2)CC1	25	0.5	46	5	-6	0.7
